The results in this text go back to PubChem BioAssay (NCATS).

Assay [1] concerns the target Cellular tumor antigen p53 (Homo sapiens) (UniProt P04637). Put plainly: Primary qHTS for small molecule compounds that upregulate eGFP-tagged delta133p53alpha (in N-terminal) cells. (AID 2060322). Further: nearly all actives have a fitted effect of over 75% in size. Further: potency means the concentration at half of the fitted maximal effect.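 On activation: series mostly up to about 56 µM; 0% = DMSO vehicle and 100% = reference activator.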 The conditions noted are these: NCI-H358 eGFP-delta133p53alpha fluorescence, 24 h; activation: stronger effect = higher value. In short, it runs like this: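 NCI-H358 cells pre-induced 24 h with 10 ng/ml doxycycline to express N-terminal eGFP-delta133p53alpha, then dosed 24 h at 37C without doxycycline; fixed, Hoechst-stained, GFP intensity by laser scanning cytometry, normalized to DMSO (0%) and 57.5 uM 5-azacytidine (100%).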

Assay [2] has as its target Aldehyde dehydrogenase, mitochondrial (Homo sapiens) (UniProt P05091). Put plainly: qHTS for Inhibitors of the Aldehyde Dehydrogenase Family (ALDH2) Primary screen (AID 2061308).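 Further: plate controls were vehicle for no effect and reference inhibitor for full effect; nearly all actives have a fitted effect of over 55% in size.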
Assay [3] addresses Retinaldehyde dehydrogenase 3 (Homo sapiens) (UniProt P47895). Briefly: qHTS for Inhibitors of the Aldehyde Dehydrogenase Family (ALDH1A3) Primary screen (AID 2061315).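 Further: plate controls were DMSO vehicle for no effect and reference inhibitor for full effect.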
Assay [4] in a line: BET inhibitor-based combinations targeting novel dependencies in MECOM-rearranged (r) AML: OCI-AML3 cell line (AID 2202232). Further: nearly all actives have a fitted effect of over 35% in size. Further: potency means the concentration at half of the fitted maximal effect. The note with it: Potency: OCI-AML3 viability. The method, boiled down: (§1)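 500 cells/well; 11-pt dose curve; 48 h, standard incubator; CellTiter-Glo luminescence after 15 min RT; DMSO/empty-well normalization; AUC plus Z-AUC (mean-centered within each line).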

A short description of assay [5]: BET inhibitor-based combinations targeting novel dependencies in MECOM-rearranged (r) AML: HNT-34 cell line (AID 2202234). Further: nearly all actives have a fitted effect of over 35% in size. Further: potency means the concentration at half of the fitted maximal effect. In short, it runs like this: (§2)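 Cells were plated at 500 per well and exposed to each drug across an 11-point dose range for 48 hr at standard incubator conditions. Viability was read by CellTiter-Glo luminescence, and activity was expressed as AUC and per-cell-line Z-transformed AUC.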

Assay [6] in a line: BET inhibitor-based combinations targeting novel dependencies in MECOM-rearranged (r) AML: UCSD-AML1 cell line (AID 2202235). Further: nearly all actives have a fitted effect of over 40% in size. Further: potency means the concentration at half of the fitted maximal effect. In short, it runs like this:
as §2

Assay [7] in a line: BET inhibitor-based combinations targeting novel dependencies in MECOM-rearranged (r) AML: AML-191 cell line (AID 2202236; further: nearly all actives have a fitted effect of over 35% in size; further: potency means the concentration at half of the fitted maximal effect). The method, boiled down: as §1
Assay [8] can be described thus: BET inhibitor-based combinations targeting novel dependencies in MECOM-rearranged (r) AML: AML-194 cell line (AID 2202237; further: nearly all actives have a fitted effect of over 40% in size; further: potency means the concentration at half of the fitted maximal effect). The method, boiled down: as §1
Assay [9] can be described thus: BET inhibitor-based combinations targeting novel dependencies in MECOM-rearranged (r) AML: MV-4-11 cell line (AID 2202233). Further: nearly all actives have a fitted effect of over 45% in size. Further: potency means the concentration at half of the fitted maximal effect. The method, boiled down:
as §2

“And” between values parts separate entries of the source, which are not always exact repeats. Equal values may be shown once. Results filed as inconclusive are left out. Unmarked numbers belong to inactive results. The source made the active and inactive calls. The call rests on the fitted dose curve; in most records, active means well fitted curve in the direction sought with a large enough effect; inconclusive means small, poorly fitted or top-dose-only effect, or another doubt; inactive means no such curve, though single readings can be large; an effect the other way counts as inactive or inconclusive.

Chain of Cellular tumor antigen p53 (Homo sapiens) (P04637 whole entry, looked up): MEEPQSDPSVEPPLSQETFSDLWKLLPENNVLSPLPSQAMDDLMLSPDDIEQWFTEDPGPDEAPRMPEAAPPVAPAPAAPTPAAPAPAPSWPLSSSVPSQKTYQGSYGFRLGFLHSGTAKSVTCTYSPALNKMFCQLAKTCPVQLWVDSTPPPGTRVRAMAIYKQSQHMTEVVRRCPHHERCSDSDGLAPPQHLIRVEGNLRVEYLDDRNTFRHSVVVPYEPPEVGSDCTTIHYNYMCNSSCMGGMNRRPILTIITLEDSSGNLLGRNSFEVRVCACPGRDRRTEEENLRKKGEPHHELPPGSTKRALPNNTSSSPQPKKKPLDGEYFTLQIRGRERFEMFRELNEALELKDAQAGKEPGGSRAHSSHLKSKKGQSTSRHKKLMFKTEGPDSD

As to `COc1ncc(-c2ccc3c(Nc4cc(Oc5cc(F)cc(F)c5)cc(C(=O)O)c4)c(S(=O)(=O)NC4CC4)cnc3c2)c(OC)n1`, the activation in assay [1] is -3.34%. For the same compound, the Potency result in assay [2], in [3], in assay [4], in [5], in assay [6] and in assay [7] was “inactive” each time. Also, the Potency entry in [8] is “inactive”.
For the compound `C[C@@H]1CCN(C(=O)N2CCCC2)C[C@@H]1N(C)c1ncnc2[nH]ccc12`, the activation in assay [1] was -10.7%. Moreover, the Potency result in [2], in [3] and in assay [4] was “inactive” throughout. Also, the Potency in [5] is 16.6 µM (active).
Consider `CN(NC(=O)CC(=O)NN(C)C(=S)c1ccccc1)C(=S)c1ccccc1`, for which the Potency in [1] is 0.861 µM (active); in [4], 0.0525 µM (active); in assay [5], 0.0148 µM (active); in assay [6], 0.059 µM (active); in assay [7] it was 0.0372 µM (active); in [8], 0.0417 µM (active). Besides, the Potency entry in assay [2] and in assay [3] was “inactive” throughout.
Take `CNC(=O)c1ccc2cc(C3(O)CCn4cncc43)ccc2c1` (stereo not drawn): the activation in [1] is -1.49% and -0.893%. Also, the Potency entry in [2], in [3], in assay [4], in [5], in [6] and in assay [7] was “inactive” each time. In addition, in assay [8], the Potency entry is “inactive”.
As for `CC(C)(C)Cn1c(N)nc2ccc(-c3[nH]c(C(C)(C)C)nc3-c3ccc(F)cc3)nc21`, in assay [1], the activation was -1.62%. The Potency result in assay [2], in assay [3] and in [6] was “inactive” in each case. Further, the Potency is 18.6 µM (active) in assay [9] and 23.5 µM (active) in assay [5].
With `CNC(=O)c1ccc(C)c(-n2c(C)cc(OCc3ccc(F)cc3F)c(Br)c2=O)c1`, the activation in assay [1] is 30.3% and -12.5%. Also, the Potency entry in assay [2], in [3], in assay [4], in [6] and in assay [8] was “inactive” throughout.
Turning to `Cc1[nH]c(/C=C2\C(=O)Nc3ccc(F)cc32)c(C)c1C(=O)NCCN1CCCC1`, the Potency in [1] was 2.69 µM (active); in assay [4], 8.11 µM (active); in [9], 0.0323 µM (active); in assay [7], 6.45 µM (active); in assay [8], 7.23 µM (active). Besides, the Potency result in assay [2] and in [3] was “inactive” throughout.
`COc1cc2nccc(Oc3ccc(NC(=O)Nc4cc(C)on4)c(Cl)c3)c2cc1OC`: the Potency is 30.6 µM (active) and 21.3 µM (active) in assay [1]; 1.05 µM (active) in assay [9]; 0.209 µM (active) in [5]; 16.6 µM (active) in assay [6]; 7.42 µM (active) in assay [7]; 6.61 µM (active) in assay [8]. Also, the Potency entry in assay [2] and in [3] was “inactive” each time.
Take `Cc1c(C(=O)N2CCOc3ccc(-c4ccc(N)nc4)cc3C2)ccc(S(C)(=O)=O)c1F`: the Potency in assay [1] was 26.9 µM (active); in assay [9], 6.61 µM (active); in assay [5], 2.95 µM (active); in assay [6], 0.742 µM (active); in assay [7], 1.86 µM (active). Besides, the Potency result in [2] and in [3] was “inactive” each time.
On to `Cc1cc(SCc2sc(-c3ccc(C(F)(F)F)cc3)nc2C)ccc1OCC(=O)O`, for which, in [1], the activation was -4.33%. Moreover, the Potency result in assay [2], in assay [3], in [9], in assay [5], in assay [6] and in [7] was “inactive” throughout. In addition, the Potency result in assay [8] was “inactive”.
Regarding `Cc1cc(F)c(C(=O)Nc2cccc(-c3nncn3C(C)C)n2)cc1-n1cnc(C2CC2)c1`, the activation in assay [1] was 35%. The Potency result in assay [2] and in [3] was “inactive” throughout. Further, the Potency in assay [5] was 20.9 µM (active); in assay [6] it was 16.6 µM (active); in assay [7] it was 18.6 µM (active).
For `CC(C)(N)c1ccc(-c2nc3ccccc3nc2-c2ccccc2)cc1`, the activation in assay [1] was 25%. The Potency entry in assay [2] and in [3] was “inactive” in each case. The results for the Potency in assay [5] and in assay [7] were 16.6 µM (active) and 20.9 µM (active), respectively.
For `CCN(CCCOc1ccc2c(Nc3cc(CC(=O)Nc4cccc(F)c4)[nH]n3)ncnc2c1)CCOP(=O)(O)O`, in assay [1], the activation was 15.2%. Besides, the Potency result in assay [2], in assay [3] and in assay [6] was “inactive” each time. Moreover, the Potency in [9] was 0.372 µM (active); in assay [8] it was 0.662 µM (active).
Take `CN(C)CCCNC(=O)c1ccc(-c2cc(O)c3ncccc3c2)cc1`: in assay [1], the activation was -8.46% and -17.9%. In addition, the Potency result in assay [2] and in assay [3] was “inactive” each time. Besides, the Potency in assay [6] was 18.6 µM (active).
For the compound `Cc1ccc(NC(=O)c2ccc(CN3CCNCC3)cc2)cc1Nc1nccc(-c2cccnc2)n1`, the activation in assay [1] is -16.1%. The Potency entry in assay [2] and in assay [3] was “inactive” each time. The values for the Potency in assay [9], in assay [5] and in [8] were 18.6 µM (active), 2.63 µM (active) and 23.5 µM (active), respectively.
As to `N#Cc1cccc(-c2c[nH]c3ncnc(N4CCOCC4)c23)c1`, the activation in assay [1] is -5.36%. Also, the Potency result in [2], in [3], in assay [6] and in [8] was “inactive” in each case. In assay [7], the Potency was 18.6 µM (active).
With `CCn1c(=O)c(-c2ccn[nH]2)cc2c(C)nc(N)nc21`, the activation in assay [1] was 4.46%. Further, the Potency result in assay [2] and in assay [3] was “inactive” throughout. Besides, the Potency in assay [9] was 5.25 µM (active); in assay [6] it was 0.59 µM (active).
For `CNC(=O)c1cccc2cc(Oc3ccnc4cc(OCC5(N)CC5)c(OC)cc34)ccc12`, the activation in assay [1] is 12.5%. Also, the Potency result in assay [2] and in assay [3] was “inactive” throughout. In addition, the Potency in [5] is 16.6 µM (active); in assay [6] it was 18.6 µM (active); in assay [7], 20.9 µM (active); in assay [8] it was 23.5 µM (active).
For the compound `COc1ccc2cc(-c3nc(-c4ccc(S(C)=O)cc4)[nH]c3-c3ccncc3)ccc2c1` (stereo not drawn), the activation in assay [1] was -7.86% and 8.04%. The Potency entry in [2], in assay [3] and in [6] was “inactive” each time.
With `Cc1sc2c(c1C)C(c1ccc(Cl)cc1)=N[C@@H](CC(=O)Nc1ccc(OCCOCCOCCOCCNc3cccc4c3C(=O)N(C3CCC(=O)NC3=O)C4=O)cc1)c1nnc(C)n1-2` (stereo partly drawn), the activation in assay [1] is 59%. For the same compound, the Potency result in assay [2] and in assay [3] was “inactive” in each case. Also, the Potency in [9] is 0.0417 µM (active); in assay [5] it was 0.0148 µM (active); in assay [6], 0.0209 µM (active); in [7], 0.0833 µM (active); in assay [8] it was 0.0525 µM (active).
